Targets with a hit are over-represented here; the source holds about 7,900 in all. About 0.6% of all pairs of compound and target were hits.
Legend:
Experiment in all cases: log2 fold change, soluble protein after heating vs DMSO (PISA); higher = thermal stabilisation; K562 cells, 10 uM, 30 min; active = over 0.2 and 3.5 SD of the protein, either way, in both replicates (recomputed)
[1] = compound: C1=CC=C(C=C1)[C@H](COC2=CC3=C(C=C2)NC(=O)N3)NC(=O)C4=CC=CN(C4=O)CC5=CC(=C(C=C5)F)F
Summary of the method: (§1)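 K562 cells at 2×10^6 cells/mL were treated for 30 min with 10 μM compound, and aliquots were heated for 3 min over 48°C-58°C before pooling. Extraction used PBS with 0.5% NP-40 at 4°C, and soluble protein was the supernatant after 21,000xg for 90 min, measured by TMTpro 16plex LC-MS/MS with channel sums equalised. Thermal stability values, relative to control samples and from duplicates, are log2 fold changes.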

[2] = compound: CC1=C(SC2=C1C(=N[C@H](C3=NN=C(N32)C)CC(=O)N)C4=CC=C(C=C4)Cl)C
Summary of the method: as §1

[3] = compound: CC1=C2C(=CC=C1)N=C(N(C2=O)C3=CC=CC=C3C)CN4C=NC5=C(N=CN=C54)N
Summary of the method: as §1

[4] = compound: Cc1sc2c(c1C)C(c1ccc(Cl)cc1)=N[C@@H](CC(=O)OC(C)(C)C)c1nnc(C)n1-2
Summary of the method: as §1

[5] = compound: c1ccc([C@@H]2C[C@H]2NC2CCNCC2)cc1
Summary of the method: as §1

Target: CHST11 (UniProt Q9NPF2)
- log2 fold change [1]: 0.018 (inactive)
- log2 fold change [2]: -0.061 (inactive)
- log2 fold change [3]: 0.055 (inactive)
- log2 fold change [4]: 0.007 (inactive)
- log2 fold change [5]: -0.139 (inactive)

Target: CES2 isoform 4 (UniProt O00748)
- log2 fold change [1]: 0.041 (inactive)
- log2 fold change [2]: -0.069 (inactive)
- log2 fold change [3]: 0.061 (inactive)
- log2 fold change [4]: 0.118 (inactive)
- log2 fold change [5]: -0.141 (inactive)

Target: CHCHD1 (UniProt Q96BP2)
- log2 fold change [1]: 0.07 (inactive)
- log2 fold change [2]: -0.056 (inactive)
- log2 fold change [3]: -0.031 (inactive)
- log2 fold change [4]: 0.168 (inactive)
- log2 fold change [5]: 0.021 (inactive)

Target: CRLF3 (UniProt Q8IUI8)
- log2 fold change [1]: -0.03 (inactive)
- log2 fold change [2]: 0.045 (inactive)
- log2 fold change [3]: 0.087 (inactive)
- log2 fold change [4]: 0.088 (inactive)
- log2 fold change [5]: -0.036 (inactive)

Target: CPT1A (UniProt P50416)
- log2 fold change [1]: 0.095 (inactive)
- log2 fold change [2]: 0.011 (inactive)
- log2 fold change [3]: 0.125 (inactive)
- log2 fold change [4]: -0.022 (inactive)
- log2 fold change [5]: -0.118 (inactive)

Target: CPQ (UniProt Q9Y646)
Chain of UniProt Q9Y646 (Q9Y646 whole entry, looked up): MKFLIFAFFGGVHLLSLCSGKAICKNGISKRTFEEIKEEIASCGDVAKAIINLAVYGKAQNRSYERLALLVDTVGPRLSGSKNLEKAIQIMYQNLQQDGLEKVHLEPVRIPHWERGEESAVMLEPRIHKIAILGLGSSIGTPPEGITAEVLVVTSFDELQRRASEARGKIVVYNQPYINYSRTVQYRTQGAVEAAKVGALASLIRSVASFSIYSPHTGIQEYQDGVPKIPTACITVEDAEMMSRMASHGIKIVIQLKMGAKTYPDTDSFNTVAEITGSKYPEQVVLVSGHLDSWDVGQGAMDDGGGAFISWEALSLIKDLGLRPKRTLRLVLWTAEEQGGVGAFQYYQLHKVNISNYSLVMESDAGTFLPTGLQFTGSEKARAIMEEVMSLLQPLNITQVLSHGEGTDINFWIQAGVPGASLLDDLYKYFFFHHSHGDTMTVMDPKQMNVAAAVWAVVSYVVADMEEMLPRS
- log2 fold change [1]: 0.045 (inactive)
- log2 fold change [2]: -0.077 (inactive)
- log2 fold change [3]: -0.078 (inactive)
- log2 fold change [4]: -0.031 (inactive)
- log2 fold change [5]: 0.084 (inactive)

Target: CMTM3 (UniProt Q96MX0)
Chain of UniProt Q96MX0 (Q96MX0 whole entry, looked up): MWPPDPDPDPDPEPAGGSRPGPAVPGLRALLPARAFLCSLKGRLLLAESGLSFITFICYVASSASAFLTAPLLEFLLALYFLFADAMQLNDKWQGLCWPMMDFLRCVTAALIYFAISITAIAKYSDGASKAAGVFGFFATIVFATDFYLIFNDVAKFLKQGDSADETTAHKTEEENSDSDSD
- log2 fold change [1]: -0.179 (inactive)
- log2 fold change [2]: -0.001 (inactive)
- log2 fold change [3]: -0.056 (inactive)
- log2 fold change [4]: 0.044 (inactive)
- log2 fold change [5]: 0.081 (inactive)

Target: COA6 isoform 2 (UniProt Q5JTJ3)
- log2 fold change [1]: 0.06 (inactive)
- log2 fold change [2]: 0.08 (inactive)
- log2 fold change [3]: 0.038 (inactive)
- log2 fold change [4]: -0.06 (inactive)
- log2 fold change [5]: -0.015 (inactive)

Target: CHEK1 (UniProt O14757)
- log2 fold change [1]: 0.006 (inactive)
- log2 fold change [2]: 0.065 (inactive)
- log2 fold change [3]: 0.087 (inactive)
- log2 fold change [4]: 0.025 (inactive)
- log2 fold change [5]: 0.01 (inactive)

Target: CALCOCO2 isoform 4 (UniProt Q13137)
Chain of UniProt Q13137 (Q13137 whole entry, looked up): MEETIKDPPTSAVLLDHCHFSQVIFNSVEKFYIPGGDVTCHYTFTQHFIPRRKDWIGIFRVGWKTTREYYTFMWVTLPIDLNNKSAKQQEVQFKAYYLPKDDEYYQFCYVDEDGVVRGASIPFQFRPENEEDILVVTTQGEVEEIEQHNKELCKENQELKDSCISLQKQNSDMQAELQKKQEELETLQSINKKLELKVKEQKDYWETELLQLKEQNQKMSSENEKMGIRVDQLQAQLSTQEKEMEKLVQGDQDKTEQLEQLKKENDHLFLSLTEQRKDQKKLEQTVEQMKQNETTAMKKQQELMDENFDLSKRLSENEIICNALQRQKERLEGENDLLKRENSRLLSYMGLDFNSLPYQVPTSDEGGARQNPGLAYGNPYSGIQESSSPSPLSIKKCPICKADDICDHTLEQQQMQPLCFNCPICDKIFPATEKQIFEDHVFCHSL
- log2 fold change [1]: -0.036 (inactive)
- log2 fold change [2]: -0.002 (inactive)
- log2 fold change [3]: -0.04 (inactive)
- log2 fold change [4]: 0.049 (inactive)
- log2 fold change [5]: 0.026 (inactive)

Target: COPS8 (UniProt Q99627)
Chain of UniProt Q99627 (Q99627 whole entry, looked up): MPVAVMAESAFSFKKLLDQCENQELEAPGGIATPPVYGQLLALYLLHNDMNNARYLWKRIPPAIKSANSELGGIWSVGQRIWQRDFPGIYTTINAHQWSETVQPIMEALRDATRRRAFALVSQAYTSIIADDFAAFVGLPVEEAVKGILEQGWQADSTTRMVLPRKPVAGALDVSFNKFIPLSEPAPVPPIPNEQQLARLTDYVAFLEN
- log2 fold change [1]: 0.002 (inactive)
- log2 fold change [2]: 0.086 (inactive)
- log2 fold change [3]: 0.039 (inactive)
- log2 fold change [4]: -0.123 (inactive)
- log2 fold change [5]: -0.014 (inactive)

Target: CMTR1 (UniProt Q8N1G2)
- log2 fold change [1]: -0.008 (inactive)
- log2 fold change [2]: 0.033 (inactive)
- log2 fold change [3]: 0.07 (inactive)
- log2 fold change [4]: -0.009 (inactive)
- log2 fold change [5]: -0.04 (inactive)

Target: CDAN1 (UniProt Q8IWY9)
- log2 fold change [1]: -0.035 (inactive)
- log2 fold change [2]: -0.049 (inactive)
- log2 fold change [3]: 0.051 (inactive)
- log2 fold change [4]: 0.091 (inactive)
- log2 fold change [5]: 0.022 (inactive)

Target: COMT (UniProt P21964)
- log2 fold change [1]: 0.024 (inactive)
- log2 fold change [2]: 0.142 (inactive)
- log2 fold change [3]: 0.09 (inactive)
- log2 fold change [4]: -0.028 (inactive)
- log2 fold change [5]: -0.038 (inactive)

Target: CHAMP1 (UniProt Q96JM3)
- log2 fold change [1]: -0.073 (inactive)
- log2 fold change [2]: 0.044 (inactive)
- log2 fold change [3]: 0.022 (inactive)
- log2 fold change [4]: -0.051 (inactive)
- log2 fold change [5]: -0.006 (inactive)

Target: CHMP4C (UniProt Q96CF2)
Chain of UniProt Q96CF2 (Q96CF2 whole entry, looked up): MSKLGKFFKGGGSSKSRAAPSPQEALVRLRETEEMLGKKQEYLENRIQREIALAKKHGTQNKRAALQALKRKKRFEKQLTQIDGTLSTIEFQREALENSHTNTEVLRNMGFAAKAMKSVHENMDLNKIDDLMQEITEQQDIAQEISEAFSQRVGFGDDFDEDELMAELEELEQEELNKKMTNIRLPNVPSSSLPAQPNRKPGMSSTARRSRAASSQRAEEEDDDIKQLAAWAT
- log2 fold change [1]: -0.002 (inactive)
- log2 fold change [2]: 0.169 (inactive)
- log2 fold change [3]: 0.045 (inactive)
- log2 fold change [4]: 0.051 (inactive)
- log2 fold change [5]: 0.03 (inactive)

Target: CSTF2 (UniProt P33240)
Chain of UniProt P33240 (P33240 whole entry, looked up): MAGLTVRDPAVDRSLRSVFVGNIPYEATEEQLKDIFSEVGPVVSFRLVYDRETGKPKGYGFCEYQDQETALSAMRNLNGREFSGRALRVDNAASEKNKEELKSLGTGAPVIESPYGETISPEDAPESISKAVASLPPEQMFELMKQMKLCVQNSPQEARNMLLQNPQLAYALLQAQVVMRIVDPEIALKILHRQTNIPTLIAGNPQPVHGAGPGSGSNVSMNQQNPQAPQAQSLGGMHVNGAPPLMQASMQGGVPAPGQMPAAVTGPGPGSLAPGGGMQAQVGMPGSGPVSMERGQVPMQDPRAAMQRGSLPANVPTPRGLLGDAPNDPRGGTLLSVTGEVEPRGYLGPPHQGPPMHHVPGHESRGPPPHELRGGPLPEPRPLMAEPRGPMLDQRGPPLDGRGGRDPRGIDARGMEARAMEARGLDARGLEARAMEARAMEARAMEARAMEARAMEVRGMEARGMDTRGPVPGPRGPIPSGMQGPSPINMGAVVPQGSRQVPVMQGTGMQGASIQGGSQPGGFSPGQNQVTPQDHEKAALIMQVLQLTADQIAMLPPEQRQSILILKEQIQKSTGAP
- log2 fold change [1]: 0.017 (inactive)
- log2 fold change [2]: 0.04 (inactive)
- log2 fold change [3]: 0.057 (inactive)
- log2 fold change [4]: -0.026 (inactive)
- log2 fold change [5]: 0.021 (inactive)

Target: CASTOR2 (UniProt A6NHX0)
- log2 fold change [1]: 0.056 (inactive)
- log2 fold change [2]: 0.078 (inactive)
- log2 fold change [3]: 0.039 (inactive)
- log2 fold change [4]: -0.065 (inactive)
- log2 fold change [5]: -0.016 (inactive)

Target: CAMKK2 (UniProt Q96RR4)
- log2 fold change [1]: -0.047 (inactive)
- log2 fold change [2]: 0.388 (inactive)
- log2 fold change [3]: 0.023 (inactive)
- log2 fold change [4]: 0.019 (inactive)
- log2 fold change [5]: 0.149 (inactive)

Target: CIT isoform 4 (UniProt O14578)
- log2 fold change [1]: -0.055 (inactive)
- log2 fold change [2]: 0.002 (inactive)
- log2 fold change [3]: 0.001 (inactive)
- log2 fold change [4]: -0.011 (inactive)
- log2 fold change [5]: 0.009 (inactive)

Target: CHCHD4 isoform 2 (UniProt Q8N4Q1)
Chain of UniProt Q8N4Q1 (Q8N4Q1 whole entry, looked up): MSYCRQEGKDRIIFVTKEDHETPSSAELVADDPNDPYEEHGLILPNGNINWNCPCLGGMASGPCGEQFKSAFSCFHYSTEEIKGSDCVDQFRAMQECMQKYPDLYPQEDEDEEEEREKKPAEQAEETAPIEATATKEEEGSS
- log2 fold change [1]: 0.08 (inactive)
- log2 fold change [2]: 0.205 (inactive)
- log2 fold change [3]: -0.006 (inactive)
- log2 fold change [4]: -0.489 (active)
- log2 fold change [5]: -0.113 (inactive)

Target: CHERP (UniProt Q8IWX8)
- log2 fold change [1]: -0.023 (inactive)
- log2 fold change [2]: -0.07 (inactive)
- log2 fold change [3]: 0.008 (inactive)
- log2 fold change [4]: 0.101 (inactive)
- log2 fold change [5]: 0.018 (inactive)

Target: CPT2 (UniProt P23786)
Chain of UniProt P23786 (P23786 whole entry, looked up): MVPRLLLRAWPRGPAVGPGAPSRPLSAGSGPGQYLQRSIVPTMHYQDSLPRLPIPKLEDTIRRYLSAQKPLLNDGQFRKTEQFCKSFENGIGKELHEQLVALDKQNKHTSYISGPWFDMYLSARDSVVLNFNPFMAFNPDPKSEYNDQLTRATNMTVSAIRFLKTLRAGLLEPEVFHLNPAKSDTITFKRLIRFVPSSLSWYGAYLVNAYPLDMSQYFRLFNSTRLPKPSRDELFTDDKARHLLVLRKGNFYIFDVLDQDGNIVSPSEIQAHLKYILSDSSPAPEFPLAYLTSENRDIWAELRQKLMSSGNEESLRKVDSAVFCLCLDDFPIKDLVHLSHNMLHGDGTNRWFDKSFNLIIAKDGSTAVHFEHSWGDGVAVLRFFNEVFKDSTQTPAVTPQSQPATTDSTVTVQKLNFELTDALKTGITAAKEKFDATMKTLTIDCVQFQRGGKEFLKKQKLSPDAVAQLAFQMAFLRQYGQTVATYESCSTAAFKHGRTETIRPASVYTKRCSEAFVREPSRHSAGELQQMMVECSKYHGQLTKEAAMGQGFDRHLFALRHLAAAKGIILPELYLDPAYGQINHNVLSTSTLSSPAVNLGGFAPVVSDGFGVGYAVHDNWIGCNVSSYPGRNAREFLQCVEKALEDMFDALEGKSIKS
- log2 fold change [1]: -0.402 (inactive)
- log2 fold change [2]: 0.19 (inactive)
- log2 fold change [3]: 0.155 (inactive)
- log2 fold change [4]: -0.017 (inactive)
- log2 fold change [5]: -0.026 (inactive)

Target: CIR1 (UniProt Q86X95)
Chain of UniProt Q86X95 (Q86X95 whole entry, looked up): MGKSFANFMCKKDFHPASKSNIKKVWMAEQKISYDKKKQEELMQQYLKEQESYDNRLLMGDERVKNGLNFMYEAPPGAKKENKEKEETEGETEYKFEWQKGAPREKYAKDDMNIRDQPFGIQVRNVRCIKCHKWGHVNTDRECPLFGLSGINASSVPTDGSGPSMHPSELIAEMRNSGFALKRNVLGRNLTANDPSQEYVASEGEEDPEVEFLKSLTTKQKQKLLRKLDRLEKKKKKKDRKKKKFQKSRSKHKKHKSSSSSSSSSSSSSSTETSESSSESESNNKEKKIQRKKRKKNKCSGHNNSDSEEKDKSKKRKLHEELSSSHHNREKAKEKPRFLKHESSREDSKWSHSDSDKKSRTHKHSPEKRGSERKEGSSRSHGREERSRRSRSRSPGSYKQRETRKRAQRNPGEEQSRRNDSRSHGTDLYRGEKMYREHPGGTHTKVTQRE
- log2 fold change [1]: -0.075 (inactive)
- log2 fold change [2]: -0.286 (inactive)
- log2 fold change [3]: -0.241 (inactive)
- log2 fold change [4]: 0.198 (inactive)
- log2 fold change [5]: 0.217 (inactive)

Target: CD63 (UniProt P08962)
- log2 fold change [1]: 0.041 (inactive)
- log2 fold change [2]: 0.02 (inactive)
- log2 fold change [3]: -0.008 (inactive)
- log2 fold change [4]: 0.009 (inactive)
- log2 fold change [5]: 0.035 (inactive)

Target: CAMSAP1 isoform 3 (UniProt Q5T5Y3)
- log2 fold change [1]: -0.06 (inactive)
- log2 fold change [2]: 0.083 (inactive)
- log2 fold change [3]: 0.221 (inactive)
- log2 fold change [4]: 0.016 (inactive)
- log2 fold change [5]: 0.02 (inactive)

Target: CORO2A (UniProt Q92828)
- log2 fold change [1]: -0.057 (inactive)
- log2 fold change [2]: -0.041 (inactive)
- log2 fold change [3]: 0.061 (inactive)
- log2 fold change [4]: 0.045 (inactive)
- log2 fold change [5]: 0.071 (inactive)

Target: CETN3 (UniProt O15182)
Chain of UniProt O15182 (O15182 whole entry, looked up): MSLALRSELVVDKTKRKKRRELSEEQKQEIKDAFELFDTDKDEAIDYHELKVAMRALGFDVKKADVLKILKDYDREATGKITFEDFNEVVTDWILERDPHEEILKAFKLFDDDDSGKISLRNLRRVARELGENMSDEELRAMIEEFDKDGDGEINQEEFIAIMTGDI
- log2 fold change [1]: 0.019 (inactive)
- log2 fold change [2]: -0.055 (inactive)
- log2 fold change [3]: 0.109 (inactive)
- log2 fold change [4]: 0.008 (inactive)
- log2 fold change [5]: -0.014 (inactive)

Target: CALB1 (UniProt P05937)
- log2 fold change [1]: 0.001 (inactive)
- log2 fold change [2]: 0.009 (inactive)
- log2 fold change [3]: -0.045 (inactive)
- log2 fold change [4]: -0.068 (inactive)
- log2 fold change [5]: 0.026 (inactive)

Target: COASY isoform 2 (UniProt Q13057)
Chain of UniProt Q13057 (Q13057 whole entry, looked up): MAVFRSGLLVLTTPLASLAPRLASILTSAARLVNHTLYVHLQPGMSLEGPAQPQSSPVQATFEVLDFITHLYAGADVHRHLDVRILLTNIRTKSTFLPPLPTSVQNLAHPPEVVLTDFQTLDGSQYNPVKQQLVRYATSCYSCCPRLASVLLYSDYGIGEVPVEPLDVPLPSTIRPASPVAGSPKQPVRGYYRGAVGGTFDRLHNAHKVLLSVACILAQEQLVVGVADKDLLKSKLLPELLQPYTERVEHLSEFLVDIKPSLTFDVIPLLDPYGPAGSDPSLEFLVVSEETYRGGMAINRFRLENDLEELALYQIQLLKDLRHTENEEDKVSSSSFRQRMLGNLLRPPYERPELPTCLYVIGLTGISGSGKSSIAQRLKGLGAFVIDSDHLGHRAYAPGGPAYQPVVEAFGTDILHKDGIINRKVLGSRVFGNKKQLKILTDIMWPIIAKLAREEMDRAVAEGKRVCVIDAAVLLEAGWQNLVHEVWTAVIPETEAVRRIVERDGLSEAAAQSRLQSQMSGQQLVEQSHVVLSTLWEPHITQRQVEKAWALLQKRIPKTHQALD
- log2 fold change [1]: -0.03 (inactive)
- log2 fold change [2]: 0.054 (inactive)
- log2 fold change [3]: 0.053 (inactive)
- log2 fold change [4]: -0.037 (inactive)
- log2 fold change [5]: -0.021 (inactive)

Target: CCNK isoform 4 (UniProt O75909)
- log2 fold change [1]: 0.045 (inactive)
- log2 fold change [2]: -0.115 (inactive)
- log2 fold change [3]: 0.015 (inactive)
- log2 fold change [4]: 0.103 (inactive)
- log2 fold change [5]: 0.069 (inactive)

Target: CHMP4B (UniProt Q9H444)
- log2 fold change [1]: -0.015 (inactive)
- log2 fold change [2]: -0.004 (inactive)
- log2 fold change [3]: 0.031 (inactive)
- log2 fold change [4]: 0.056 (inactive)
- log2 fold change [5]: 0.054 (inactive)

Target: CCDC9 (UniProt Q9Y3X0)
- log2 fold change [1]: -0.019 (inactive)
- log2 fold change [2]: -0.012 (inactive)
- log2 fold change [3]: -0.118 (inactive)
- log2 fold change [4]: 0.091 (inactive)
- log2 fold change [5]: 0.041 (inactive)

Target: CASP10 isoform 4 (UniProt Q92851)
- log2 fold change [1]: 0.064 (inactive)
- log2 fold change [2]: 0.189 (inactive)
- log2 fold change [3]: 0.114 (inactive)
- log2 fold change [4]: 0.002 (inactive)
- log2 fold change [5]: -0.145 (inactive)

Target: CCDC82 (UniProt Q8N4S0)
- log2 fold change [1]: -0.018 (inactive)
- log2 fold change [2]: 0.056 (inactive)
- log2 fold change [3]: 0.033 (inactive)
- log2 fold change [4]: 0.043 (inactive)
- log2 fold change [5]: 0.004 (inactive)

Target: CCNH (UniProt P51946)
- log2 fold change [1]: 0.02 (inactive)
- log2 fold change [2]: -0.035 (inactive)
- log2 fold change [3]: 0.032 (inactive)
- log2 fold change [4]: 0.002 (inactive)
- log2 fold change [5]: 0.033 (inactive)

Target: CA1 (UniProt P00915)
- log2 fold change [1]: -0.007 (inactive)
- log2 fold change [2]: 0.039 (inactive)
- log2 fold change [3]: 0.019 (inactive)
- log2 fold change [4]: 0.007 (inactive)
- log2 fold change [5]: 0.018 (inactive)

Target: CCNT1 (UniProt O60563)
Chain of UniProt O60563 (O60563 whole entry, looked up): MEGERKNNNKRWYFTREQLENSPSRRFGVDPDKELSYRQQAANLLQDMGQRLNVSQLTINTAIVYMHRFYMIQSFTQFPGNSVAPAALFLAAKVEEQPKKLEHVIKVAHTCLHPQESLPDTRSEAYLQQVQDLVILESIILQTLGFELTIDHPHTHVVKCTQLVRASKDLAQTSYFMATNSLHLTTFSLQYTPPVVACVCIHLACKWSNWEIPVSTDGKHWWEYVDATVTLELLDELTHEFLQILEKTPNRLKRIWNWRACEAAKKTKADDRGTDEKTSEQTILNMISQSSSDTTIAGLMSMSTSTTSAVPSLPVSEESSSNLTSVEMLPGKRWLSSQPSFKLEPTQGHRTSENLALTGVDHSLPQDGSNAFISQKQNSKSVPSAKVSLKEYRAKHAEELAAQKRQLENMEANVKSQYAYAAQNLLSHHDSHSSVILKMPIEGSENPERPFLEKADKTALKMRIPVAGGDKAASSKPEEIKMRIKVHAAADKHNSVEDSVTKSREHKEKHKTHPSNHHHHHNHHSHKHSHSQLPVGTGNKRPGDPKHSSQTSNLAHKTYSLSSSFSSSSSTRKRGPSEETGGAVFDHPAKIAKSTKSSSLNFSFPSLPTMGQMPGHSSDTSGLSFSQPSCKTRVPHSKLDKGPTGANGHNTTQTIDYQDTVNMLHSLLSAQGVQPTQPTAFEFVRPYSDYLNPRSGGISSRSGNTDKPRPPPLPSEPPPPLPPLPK
- log2 fold change [1]: 0.108 (inactive)
- log2 fold change [2]: -0.022 (inactive)
- log2 fold change [3]: -0.036 (inactive)
- log2 fold change [4]: 0.085 (inactive)
- log2 fold change [5]: 0.072 (inactive)

Target: CDC42EP1 (UniProt Q00587)
- log2 fold change [1]: -0.067 (inactive)
- log2 fold change [2]: 0.107 (inactive)
- log2 fold change [3]: 0.041 (inactive)
- log2 fold change [4]: 0.043 (inactive)
- log2 fold change [5]: -0.029 (inactive)

Target: CPSF6 isoform 2 (UniProt Q16630)
- log2 fold change [1]: 0.036 (inactive)
- log2 fold change [2]: -0.038 (inactive)
- log2 fold change [3]: 0.048 (inactive)
- log2 fold change [4]: 0.02 (inactive)
- log2 fold change [5]: -0.016 (inactive)

From the supplement of paper PMC10849652
